Data taken from PubChem BioAssay (NCI).
Compounds without any hit were thinned out: in the full panel of roughly 79,000, 15% have a hit. Values without a mark were called inactive. Active and inactive are the calls of the source. Rule as the data show it: active = growth inhibition above about 70%; inactive = the rest.

Experiment: NCI Yeast Anticancer Drug Screen. Data for the rad52 strain (AID 147);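 also: 0% = growth of vehicle-treated control cultures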
Settings: S. cerevisiae rad52 mutant growth inhibition, stronger effect = higher value
Method: Growth inhibition of yeast strains with defined genetic alterations is measured as a screen for potential anti-cancer activity. Selected strains with alterations in DNA damage repair or cell cycle control were exposed to compounds and growth inhibition was measured relative to vehicle treated controls. The strain used in this assay is rad52

NC(=NCc1ccccc1)N/N=C\c1ccnc2ccccc12
growth inhibition (at 1.2 µM): 0% | growth inhibition (at 3.7 µM): -3% | growth inhibition (at 11.0 µM): 0% | growth inhibition (at 33.0 µM): 0% | growth inhibition (at 100.0 µM): 32%

[N-]=[N+]=NC1=C(c2ccccn2)C(=O)c2cccc3cccc1c23
growth inhibition (at 1.2 µM): 2% | growth inhibition (at 3.7 µM): 4% | growth inhibition (at 11.0 µM): 24% | growth inhibition (at 33.0 µM): 50% | growth inhibition (at 100.0 µM): 75% (active)

CN=C(N)N/N=C/c1ccc2c(c1)Cc1ccccc1-2
growth inhibition (at 1.2 µM): 6% | growth inhibition (at 3.7 µM): 19% | growth inhibition (at 11.0 µM): 20% | growth inhibition (at 33.0 µM): 31% | growth inhibition (at 100.0 µM): 94% (active)

C[Si](C)(C)CNC(=O)OCc1ccccc1
growth inhibition (at 1.2 µM): -1% | growth inhibition (at 3.7 µM): -4% | growth inhibition (at 11.0 µM): 6% | growth inhibition (at 33.0 µM): 2% | growth inhibition (at 100.0 µM): 16%

CC[n+]1ccc2c(C)c3[nH]c4ccc(O)cc4c3c(C)c2c1
growth inhibition (at 1.2 µM): 5% | growth inhibition (at 3.7 µM): 48% | growth inhibition (at 11.0 µM): 70% (active) | growth inhibition (at 33.0 µM): 90% (active) | growth inhibition (at 100.0 µM): 92% (active)

CN(C)CCOc1ccc2c(c1)C/C(=C/c1ncc([N+](=O)[O-])n1C)C2=O
growth inhibition (at 1.2 µM): 50% | growth inhibition (at 3.7 µM): 70% (active) | growth inhibition (at 11.0 µM): 83% (active) | growth inhibition (at 33.0 µM): 91% (active) | growth inhibition (at 100.0 µM): 90% (active)

O=C(c1cc(Br)ccc1O)c1cc(Br)ccc1O
growth inhibition (at 1.2 µM): 13% | growth inhibition (at 3.7 µM): 80% (active) | growth inhibition (at 11.0 µM): 99% (active) | growth inhibition (at 33.0 µM): 99% (active) | growth inhibition (at 100.0 µM): 99% (active)

CCN(CC)CCC(=O)c1ccc(Oc2ccc(F)cc2)cc1
growth inhibition (at 1.2 µM): -23% | growth inhibition (at 3.7 µM): -26% | growth inhibition (at 11.0 µM): -40% | growth inhibition (at 33.0 µM): 8% | growth inhibition (at 100.0 µM): 83% (active)
